USP8 inh – blocks human USP8 ubiquitin-rhodamine cleavage; purified USP8, Ub-rhodamine cleavage fluorescence, 30 min; inhibition, % at 20 µM; 47,000 tested, 4.2% active
USP28 block – human USP28 deubiquitinase inhibition | purified USP28, Ub-rhodamine cleavage fluorescence, 30 min | inhibition, % at 25 µM | 47,000 tested, 3% active
USP10 inh – inhibitors of human USP10 deubiquitinase; Q14694; purified USP10, Ub-rhodamine fluorescence, 60 min; inhibition, % at 20 µM; 47,000 tested, 1.1% active; AID 1645856
USP17 block – blocks human USP17 ubiquitin-rhodamine cleavage. A8MUK1. purified USP17, Ub-rhodamine cleavage fluorescence, 3 h. inhibition, % at 50 µM. 47,000 tested, 6.5% active
USP30 inh – human USP30 deubiquitinase inhibition. purified USP30, Ub-rhodamine cleavage fluorescence. 47,000 tested, 5.3% active. inhibition, % at 25 µM. AID 1645860
USP7 block – blocks human USP7 ubiquitin-rhodamine cleavage; 47,000 tested, 0.3% active; inhibition, % at 20 µM; purified USP7, Ub-rhodamine cleavage fluorescence
A number is an active result; n = inactive; x = no result shown. In the library only some 13% were active in any assay of this set; here they are far more common. No stated cut-off is given here; in the data, active means inhibition above about 30%; inactive means the rest.

SMILES	USP8 inh	USP28 block	USP10 inh	USP17 block	USP30 inh	USP7 block
COc1cccc(CC(=O)Nc2cccc(S(=O)(=O)N3CCOCC3)c2)c1	n	n	n	n	n	n
Cc1ccc2c(=O)c3c([nH]c2c1C)CCN(CC(=O)NCc1ccc2c(c1)OCO2)C3	n	n	n	52	n	n
Cc1nc(-c2ccc(-n3cc(C(=O)Nc4cccc(F)c4)c(C)n3)cc2)no1	n	n	n	51	n	n
Cc1ccccc1CNC(=O)c1cc(=O)nc2sc(N3CCC(C)CC3)nn12	n	n	n	n	n	n
FC(F)(F)c1cnc(/C=C/Nc2ccccc2Oc2ccccc2)c(Cl)c1	n	n	n	n	n	n
Cc1c(NC(=O)CC(=O)Nc2ccc3nc4n(c(=O)c3c2)CCCCC4)cccc1[N+](=O)[O-]	n	n	n	n	n	n
Cc1ccccc1NC(=NS(=O)(=O)c1ccccc1)c1ccc(Cl)cc1	n	43.7	n	n	n	n
CO[C@H]1C[C@@H]2CC[C@@H](C)[C@@](O)(O2)C(=O)C(=O)N2CCCC[C@H]2C(=O)O[C@@H]([C@H](C)C[C@@H]2CC[C@@H](O)[C@H](OC)C2)CC(=O)[C@H](C)/C=C(\C)[C@@H](O)CC(=O)[C@H](C)C[C@H](C)/C=C/C=C/C=C/1C	n	n	n	n	n	n
CC(=O)c1cccc(NC(=O)c2ccc(N3CCCCC3)nn2)c1	n	n	n	49	57	n
Cc1ccc2cc(CCNC(=O)c3cccc(Br)c3)c(=O)[nH]c2c1	n	n	n	67	n	n
O=C1C2=C(Nc3ccccc3SC2c2ccccc2[N+](=O)[O-])c2ccccc21 (centres undefined)	n	n	n	n	n	n
COc1cccc2c1C(=O)c1ccc3c(c1C2=O)C(=O)C[C@@H](C)C3	n	n	n	30	n	n
O=C(Nc1cccc(S(=O)(=O)N2CCOCC2)c1)C1Cc2ccccc2CN1C(=O)c1ccco1 (centres undefined)	40	n	n	x	n	n
Cc1nnc2ccc(-c3ccc(NS(=O)(=O)c4ccccc4F)cc3)nn12	n	n	n	43	n	n
CCc1noc(-c2ccc(-n3cnc(C(=O)NC4CCCC4)c3)nc2)n1	n	n	n	n	n	n
O=c1ccc(-c2nc(-c3cnccn3)no2)cn1Cc1ccccc1F	n	n	n	n	33.3	n
O=C(COC(=O)C(c1ccccc1)c1ccccc1)NCc1ccccc1	n	n	n	n	33.7	n
CC(=O)c1ccc(NC(=O)c2ccc(N3CCCCS3(=O)=O)cc2Cl)cc1	31	n	n	52	n	n
Cc1ccc(C(C(=O)NC2CCCC2)N(Cc2ccccc2Cl)C(=O)c2ccco2)cc1 (centres undefined)	n	n	n	n	n	n
CCCCNC(=O)c1cc2c(=O)n3ccccc3nc2n1CCCOC	n	n	n	n	n	n
Cc1ccccc1-c1nnc(SCC(=O)N(C)Cc2ccccc2)n1C	n	n	n	n	n	n
Cc1c(C(=O)Nc2ccccn2)oc2ccccc12	n	x	n	n	x	n
O=C(COC(=O)c1cc2ccccc2cc1O)NCCc1ccccc1	42.2	n	n	n	n	n
O=C(NCCc1ccccc1)N1C[C@H]2C[C@H]3[C@](C1)(CN(Cc1ccncc1)S3(=O)=O)O2	n	n	n	n	n	n
CN(C)c1ccc(CNc2nn3c(-c4cccnc4)cnc3s2)cc1	n	67	n	63	91	n
SMILES	USP8 inh	USP28 block	USP10 inh	USP17 block	USP30 inh	USP7 block
CC(NC(=O)[C@H](NC(=O)C1CCN(C(=O)[C@H](N)Cc2ccccc2)CC1)C(C)C)c1ccccc1 (some centres undefined)	n	n	n	n	30.6	n
CCCc1cc(=O)oc2c(C)c(OC(C)C(=O)NCC(=O)N3CC[C@@]4(O)CCCC[C@H]4C3)ccc12 (some centres undefined)	n	n	n	n	n	n
Fc1cc2c(c(CSc3nnc4ccccn34)c1)OC(c1ccccc1)OC2 (centres undefined)	49	n	n	n	n	n
O=C(CSc1nc2ncccc2o1)NC(c1ccccc1)c1ccccc1	n	n	n	n	n	n
COc1cccc(-n2ccn3cc(-c4ccccc4)nc3c2=O)c1	n	n	n	33	n	n
COc1ccc(C2C(C(=O)C(C)(C)C)N3c4ccccc4C=CC3C23C(=O)c2ccccc2C3=O)c(OC)c1 (centres undefined)	n	n	n	n	n	n
Cc1cccc(NC(=O)c2sc3nc(-c4ccccc4)cn3c2C)c1	n	n	n	n	n	n
O=S(=O)(c1ccc(-c2ccco2)cc1)C1CCN(CCc2ccccn2)CC1	n	n	n	30.7	n	n
CCN(C(=O)c1cc2c(s1)-c1ccccc1OC2)c1ccccc1F	n	51.9	n	n	n	n
O=c1[nH]c(C2CCN(S(=O)(=O)c3ccc(S(=O)(=O)N4CCOCC4)cc3)CC2)nc2c1nnn2Cc1cccc(F)c1	n	n	n	n	n	n
CC(C)C[C@@H]1NC(=O)[C@H](CCCN)NC(=O)[C@H](C(C)C)NC(=O)[C@H](Cc2ccc(O)cc2)NC(=O)[C@H](CCC(N)=O)NC(=O)[C@H](CC(N)=O)NC(=O)[C@@H](Cc2ccccc2)NC(=O)[C@H](Cc2ccccc2)NC(=O)[C@@H]2CCCN2C(=O)[C@@H](Cc2ccccc2)NC1=O	n	39	n	n	n	n
O=C(NCc1ccc(Cl)cc1)C1=NOC2(CCNC2)C1 (centres undefined)	n	n	n	x	n	n
c1ccc2c(c1)CCN(c1ncnc3sc4c(c13)CCCC4)C2	n	n	n	n	n	n
COC(=O)c1cccnc1-n1c(=O)c2cccnc2n(CC(=O)Nc2c(C)cccc2C)c1=O	n	n	n	n	n	n
COc1ccc(-c2nc(-c3cn(-c4cccc(Cl)c4)nn3)no2)c(OC)c1	n	x	34	65	x	n
COc1ccccc1N(C)S(=O)(=O)c1ccc(C(=O)Nc2cccc(-n3cnnn3)c2C)cc1	n	n	n	35	n	n
CC(=O)Nc1cccc(C(=O)N(Cc2ccco2)C2(C(=O)Nc3c(C)cccc3C)CCCCC2)c1	n	n	n	n	n	n
CNc1nc2c(c(=O)n1-c1ccccc1)CCN(C(=O)c1ccc3ccccc3c1)C2	n	n	n	n	43	n
O=C(COc1ccccc1)NCC1(N2CCOCC2)CCCCC1	n	n	n	n	n	n
Cc1nnc(-c2ccc3ccn(CC(=O)NC4CCCC4)c3c2)o1	n	n	n	n	n	n
CN(C)CCn1ccc2ccn(Cc3nc(C4CC4)no3)c(=O)c21	n	n	n	n	n	n
CC(=O)N1CCc2cc(S(=O)(=O)Nc3c(C)cccc3C)ccc21	n	n	n	n	n	n
O=C(NCCc1ccccc1Cl)c1oc(=O)c2ccccc2c1-c1ccccc1	n	n	n	n	44	n
Cc1ccc(NC(=O)c2cc(=O)c3ccccc3o2)cc1S(=O)(=O)N1CCOCC1	n	n	n	n	35	n
CC(=O)N1CC2(CCN(C(=O)c3ccccn3)CC2)Nc2ccccc21	n	n	n	n	n	n
Cc1ccc2nc(Cl)c3cc(C(=O)N4CCC(C)CC4)sc3c2c1	n	n	n	n	n	n
